# Screening data deposited in PubChem by Broad Institute.
# aSyn UTR act – Activators via SNCA 5'UTR binding, MLPCN | 7.1% of 300,000 active | activity score, % (tested at 7.5 µM), hits read low | AID 1814, 2009 | alpha-synuclein 5'UTR reporter, activators screen; in the data active = activity score below about -60%
# Hits are given with their value; 0 = inactive. Only a sample is shown.
SMILES,aSyn UTR act
Cc1nn2c(=O)c(NC(=O)c3ccc(Cl)cc3)cnc2s1,-66
O=C1C(C=Nc2ccc(F)cc2)=C(O)c2ccccc21,-213.9
CCOC(=O)c1cccc(NC(=O)c2cnc3ccccc3n2)c1,-106
O=C(Nc1ccon1)c1ccc(N2CCCCC2)c([N+](=O)[O-])c1,-143
CC(=O)Oc1ccc(Oc2ccc(-c3noc(C)n3)cc2)cc1,-77
O=C(c1cc(-c2cccc(O)c2)on1)N1CCCCCC1,-118.9
CC(=O)c1sc2nc(-c3cccs3)ccc2c1N,-272.1
CCOc1cccc2c1OC(c1cc(OC)c(OC)c(OC)c1)N1N=C(c3ccc(C)o3)CC21 (stereo not drawn),-219
O=C(Nc1ccncc1)c1sc2ccccc2c1Cl,-97.2
CC(=O)c1cccc(NC(=O)c2ccc3c(c2)OCO3)c1,-128.1
Cc1ccc(NC(=O)C2OCCc3ccccc32)cc1C (stereo not drawn),-61.6
Cc1cccc(N2CCN(C(=O)c3c(-c4ccccc4)noc3C)CC2)c1C,0
O=C(Nc1cccc(Cl)c1)c1cnc[nH]1,-86.9
CN(Cc1nccs1)C(=O)c1ccc2nc(Cc3ccccc3F)oc2c1,-131.1
Oc1ccc(Cl)cc1-c1cc(-c2ccccc2)n[nH]1,-99
COc1ccc(CSc2nc3ccccc3[nH]2)cc1,-189
Cc1cc(C)n(-c2nc(-c3ccc(Cl)c(Cl)c3)cs2)n1,-109
O=C(O)c1ccc(-c2noc(-c3ccc(F)cc3)n2)cc1,-93
CCN1CCN(c2ccc(NC(=O)c3ccccc3F)cc2Cl)CC1,-136.0
N#C/C(=C(/O)CN1CCCC1)c1nc(-c2ccccc2)cs1,-115
Cc1ccc(-c2cc(C(=O)N3CCCc4ccccc43)no2)cc1,-150
COc1ccc(C(=O)C[n+]2ccc3ccccc3c2C)cc1,-143.8
CC(=O)c1c(C)[nH]c(C(=O)OCc2ccccc2F)c1C,-101
Cc1c(C)c2ccc(OCC(=O)Nc3nccs3)cc2oc1=O,0
Oc1ccccc1/C=N/NC1=NCCCCC1,-161
SMILES,aSyn UTR act
Cc1cc2nn(-c3cccc4ccccc34)nc2cc1N,-180
COc1ccc(OCc2cccc(C(=O)Nc3ccc(CN4CCCCC4)cc3)c2)cc1,-112
O=c1c(-c2ccc(O)cc2)coc2cc(OC3OC(CO)C(O)C(O)C3O)ccc12 (stereo not drawn),-82.2
Cc1ccccc1C(=O)NC(=S)Nc1ncccn1,-66
O=C(Nc1nccs1)c1ccc(NC(=O)c2ccco2)cc1,-142
COc1ccccc1NC(=O)c1cc2ccccc2o1,-91.6
CC(C)OCCOc1ccc2oc(-c3ccco3)cc(=O)c2c1,-115.4
COc1ccc(-n2c(C)nc3c(cnn3-c3ccc(C)c(C)c3)c2=O)cc1,-85
Cc1cc(/C=C2\SC(=S)NC2=O)c(C)n1-c1ccc(O)cc1,-68
CCCCc1nnc(NC(=O)C2=COCCO2)s1,-64
Nn1c(SCC(=O)Nc2ccc(F)cc2F)nnc1-c1cccnc1,-89
Cc1ccc(NC(=O)/C(C#N)=C(\N)C(Cl)(Cl)Cl)nc1,-68
COc1cc(O)oc1C=Nc1ccc(C(F)(F)F)cc1,-89
Cc1ccc(Nc2nc(COC(=O)COc3ccc(C=O)cc3)cs2)cc1,-107.4
c1ccc2c(Nc3ccc4c(c3)OCCO4)c3c(nc2c1)CCCC3,-82
NC(=O)c1ccsc1NC(=O)c1coc2ccccc2c1=O,-156
Cc1ccccc1CNC(=O)Nc1ccc(Cl)cc1,-110
O=C(CCSc1ccc(Cl)cc1)N1CCCCCC1,-133
CCCC1CCC(c2nc(-c3cccnc3)no2)CC1 (stereo not drawn),-166
O=[N+]([O-])c1ccc(N/N=C/c2sc(N3CCOCC3)nc2-c2ccccc2)c(S(=O)(=O)Nc2ccc(Cl)cc2)c1,0
Cc1ccc2nc(-c3ccc(NC(=O)C(C)Sc4nncs4)cc3)sc2c1 (stereo not drawn),0
O=C(c1ccc([N+](=O)[O-])o1)N1CCc2ccccc21,-190
O=C(Oc1ccc(-c2cnc3ccccc3n2)cc1)c1ccc(Cl)c([N+](=O)[O-])c1,-129
CC(C)c1ccc2nc3sc(C(=O)N4CCc5ccccc5C4)c(N)c3cc2c1,-62
Fc1cccc(CSc2nc3ccncc3[nH]2)c1,-80
SMILES,aSyn UTR act
Cc1ccc(SCCC(=O)N2CCC(C)CC2)cc1,-92.2
CCN(CC)CCNC(=O)c1cc2c(=O)n(CC)c3ccccc3c2s1,-125
O=C(Nc1ccc2ccccc2c1)c1ccc(NS(=O)(=O)c2ccc(Br)s2)cc1,-102.3
CC(=O)c1cccc(NC(=O)COC(=O)c2ccccc2C)c1,-101
Cc1ccc(CNC(=O)NCc2ccccc2)cc1,-63
N#C/C(=C\Nc1ccc2c(c1)OCCO2)c1nc2ccccc2[nH]1,-64.8
CCC(=O)Nc1ccc2c(c1)ncn2-c1ccc(C)cc1,-77
O=C(Nc1ccccc1)c1ccc(-c2ccc([N+](=O)[O-])cc2)o1,-98
COc1cc(C(=O)Nc2ccc3c(c2)CCN3C(C)=O)cc(OC)c1OC,0
Cn1c(O)c(C2=c3ccccc3=NC2=O)sc1=Nc1ccc(Cl)cc1,-93
CCN1CCN(c2cc3c(nn2)Oc2ccccc2N3C)CC1,-128
